In all, about 39,000 compounds went through this assay and about 3,300 (8.5%) were called active. This excerpt belongs to a sample that is enriched for actives.

The subject of this test is HepG2. The test can be described thus: cytotoxicity call (relative viability < 0.9). The note with it: 10 µM.
Turning to `C[C@@H]1CN([C@H](C)CO)C(=O)c2cc(NC(=O)NC3CCCCC3)ccc2O[C@@H](C)CCCCO[C@@H]1CN(C)S(=O)(=O)c1ccc(Cl)cc1`, the cytotoxicity call was “inactive”.

Consider `COc1ccc(S(=O)(=O)Nc2cccc3c2O[C@@H](CN(C)C(=O)NC(C)C)[C@H](C)CN([C@@H](C)CO)C3=O)cc1`, for which the cytotoxicity call was “inactive”.

In the case of `NC(=O)NS(=O)(=O)c1ccc(N)cc1`, the cytotoxicity call is “inactive”.

Consider `O=C(C1=C[C@@H](C2CC2)C[C@@H](OCc2ccc(CO)cc2)O1)N1CCN(Cc2ccc3c(c2)OCO3)CC1`, for which the cytotoxicity call was “inactive”.

With `Cc1noc(C)c1S(=O)(=O)Nc1ccc2c(c1)CC(=O)N([C@H](C)CO)C[C@@H](C)[C@@H](CN(C)CC1CC1)O2`, the cytotoxicity call was “inactive”.

Consider `C[C@@H]1CN([C@@H](C)CO)C(=O)c2cc(NC(=O)CCCCCC(=O)Nc3ccccc3N)ccc2O[C@@H]1CN(C)C(=O)Nc1ccc(C(F)(F)F)cc1`, for which the cytotoxicity call was “inactive”.

`Cc1ccc(S(=O)(=O)N(C)C[C@H]2Oc3ccc(NC(=O)Nc4ccc(C(F)(F)F)cc4)cc3CC(=O)N([C@@H](C)CO)C[C@H]2C)cc1`: the cytotoxicity call is “active”.

For `COc1ccc(NC(=O)Nc2ccc3c(c2)C(=O)N([C@H](C)CO)C[C@H](C)[C@H](CN(C)S(=O)(=O)c2ccc(Cl)cc2)OCCCC[C@H](C)O3)cc1`, the cytotoxicity call was “inactive”.

For the molecule `C[C@@H]1CN([C@H](C)CO)C(=O)CCCn2nncc2CO[C@@H]1CN(C)C(=O)c1ccc(N2CCN(C)CC2)cc1`, the cytotoxicity call is “inactive”.

For the molecule `C[C@@H]1CN([C@H](C)CO)C(=O)c2cc(NC(=O)C3CCCCC3)ccc2O[C@@H](C)CCCCO[C@@H]1CN(C)C(=O)Nc1cccc2ccccc12`, the cytotoxicity call was “active”.

Turning to `Cc1ccc(S(=O)(=O)N(C)C[C@@H]2Oc3cc(C#Cc4ccncc4)ccc3S(=O)(=O)N([C@H](C)CO)C[C@H]2C)cc1`, the cytotoxicity call is “active”.

Regarding `COC(=O)Cc1csc(CC(N)=O)n1`, the cytotoxicity call is “active”.

For the molecule `C[C@@H]1CN([C@@H](C)CO)C(=O)Cc2cc(NC(=O)Cc3ccccc3)ccc2O[C@H]1CN(C)Cc1ccc(-c2ccccc2)cc1`, the cytotoxicity call is “inactive”.

As to `CCS(=O)(=O)N1CC[C@]2(CC1)CN([C@@H](CO)c1c2c2ccc(cc2n1C)OC)C(=O)c1cccc(c1)F`, the cytotoxicity call is “inactive”.

On to `COc1ccc(-c2nc(-c3ccc(C)cc3C)cs2)cc1`, for which the cytotoxicity call was “inactive”.

For the molecule `C[C@H](CO)N1C[C@H](C)[C@@H](CN(C)C(=O)Nc2cccc(Cl)c2Cl)OCc2ccccc2-c2c(n(C)c3ccccc23)C1=O`, the cytotoxicity call was “active”.

For `C[C@H]1CN([C@@H](C)CO)C(=O)c2cc(NS(C)(=O)=O)ccc2O[C@@H]1CN(C)Cc1ccc(C(F)(F)F)cc1`, the cytotoxicity call was “inactive”.

`Nc1nnc(C(=O)N2CCCCC2)[nH]1`: the cytotoxicity call was “inactive”.

Consider `C[C@H]1CN([C@@H](C)CO)C(=O)c2cccc(NC(=O)C3CCCCC3)c2O[C@@H]1CN(C)S(=O)(=O)c1cn(C)cn1`, for which the cytotoxicity call was “inactive”.

For the molecule `COc1ccc2c3c([nH]c2c1)[C@H](CO)N(Cc1ccc(cc1)Cl)C[C@]13CCN(CCc2ccccc2)CC1`, the cytotoxicity call is “active”.

`C[C@H]1CCCCO[C@H](CN(C)Cc2ccc(Cl)c(Cl)c2)[C@@H](C)CN([C@@H](C)CO)C(=O)c2cc(NS(=O)(=O)c3ccc(F)cc3)ccc2O1`: the cytotoxicity call was “inactive”.

For `O=C(NCCn1ncc2c(=O)n(Cc3ccccc3)cnc21)c1ccc(S(=O)(=O)N2CCOCC2)cc1`, the cytotoxicity call is “inactive”.

Turning to `C[C@@H]1CN([C@H](C)CO)S(=O)(=O)c2ccc(C#Cc3ccccc3F)cc2O[C@@H]1CN(C)C(=O)Cc1cccnc1`, the cytotoxicity call was “inactive”.

In the case of `C[C@@H]1CN([C@@H](C)CO)C(=O)c2cc(NC(=O)CCC(F)(F)F)ccc2O[C@H]1CN(C)Cc1ccc(Cl)c(Cl)c1`, the cytotoxicity call was “active”.

`C[C@@H]1CCCCO[C@@H](CN(C)C(=O)Nc2ccc(C(F)(F)F)cc2)[C@H](C)CN([C@H](C)CO)C(=O)c2cc(NS(=O)(=O)c3ccc(F)cc3)ccc2O1`: the cytotoxicity call was “inactive”.

Consider `COCC#Cc1ccc2c(c1)O[C@@H](CN(C)S(=O)(=O)c1ccc(C)cc1)[C@H](C)CN([C@@H](C)CO)S2(=O)=O`, for which the cytotoxicity call was “inactive”.

As to `C[C@@H]1CN([C@@H](C)CO)C(=O)c2cccc(NC(=O)Nc3ccc(C(F)(F)F)cc3)c2O[C@H]1CN(C)Cc1ccc2c(c1)OCO2`, the cytotoxicity call was “inactive”.

`COc1ccc(S(=O)(=O)Nc2ccc3c(c2)C(=O)N([C@@H](C)CO)C[C@@H](C)[C@H](CN(C)C(=O)Nc2c(C)noc2C)OCCCC[C@@H](C)O3)cc1`: the cytotoxicity call is “inactive”.

On to `COc1ccccc1NC(=O)Nc1ccc2c(c1)C(=O)N(C)C[C@@H](OC)[C@H](C)CN(Cc1ccccc1Cl)[C@H](C)CO2`, for which the cytotoxicity call is “inactive”.

As to `CN(C)CCOC(c1ccc(Cl)cc1)c1ccccn1.O=C(O)C=CC(=O)O` (centres undefined), the cytotoxicity call was “inactive”.

Take `Cc1ccc(S(=O)(=O)Nc2ccc3c(c2)C(=O)N([C@@H](C)CO)C[C@H](C)[C@@H](CN(C)S(=O)(=O)c2ccc(F)cc2)OCCCC[C@@H](C)O3)cc1`: the cytotoxicity call is “inactive”.

In the case of `C[C@@H]1CN([C@@H](C)CO)C(=O)c2c(c3ccccc3n2C)-c2ccccc2CO[C@@H]1CN(C)S(=O)(=O)c1ccc(Cl)cc1`, the cytotoxicity call is “inactive”.

For the molecule `COc1ccc(S(=O)(=O)Nc2cccc3c2O[C@H](CN(C)C(=O)Nc2c(C)noc2C)[C@@H](C)CN([C@H](C)CO)C3=O)cc1`, the cytotoxicity call is “active”.

As for `CC[C@H](C(=O)N1CCCC[C@H]1C(=O)O[C@H](CCc1ccc(OC)c(OC)c1)c1cccc(OCC(=O)NCCNC(=O)COc2cccc([C@@H](CCc3ccc(OC)c(OC)c3)OC(=O)[C@@H]3CCCCN3C(=O)[C@@H](CC)c3cc(OC)c(OC)c(OC)c3)c2)c1)c1cc(OC)c(OC)c(OC)c1`, the cytotoxicity call was “inactive”.

Consider `COCC(=O)N1C[C@@H](C)[C@@H](OC)CN(C)C(=O)c2ccc(NC(=O)c3cc(C)on3)cc2OC[C@@H]1C`, for which the cytotoxicity call is “inactive”.

On to `Cn1ccc(C(=O)N2CCC3(CCOC[C@@H]3NS(C)(=O)=O)CC2)n1`, for which the cytotoxicity call was “inactive”.

For `COc1ccc(NC(=O)Nc2ccc3c(c2)[C@@H]2C[C@H](CC(=O)N4CCN(C)CC4)O[C@@H](CO)[C@@H]2O3)cc1`, the cytotoxicity call was “inactive”.

Regarding `CN1CCN(C(=O)C[C@H]2CC[C@@H]3[C@@H](COc4ccc(NC(=O)c5cscn5)cc4C(=O)N3C)O2)CC1`, the cytotoxicity call was “inactive”.

Turning to `Cc1ccc(S(=O)(=O)Nc2ccc3c(c2)C(=O)N([C@H](C)CO)C[C@@H](C)[C@H](CN(C)C(=O)Nc2ccc4c(c2)OCO4)OCCCC[C@@H](C)O3)cc1`, the cytotoxicity call is “inactive”.

As to `CO[C@@H]1CN(C)C(=O)c2cc(NS(=O)(=O)c3ccccc3)ccc2OC[C@H](C)N(C(=O)NC(C)C)C[C@H]1C`, the cytotoxicity call is “inactive”.

`C[C@H](CO)N1C[C@H](C)[C@H](CN(C)S(C)(=O)=O)Oc2c(cccc2N(C)C)C1=O`: the cytotoxicity call was “inactive”.

For the molecule `C[C@@H]1CCCCO[C@H](CN(C)C(=O)CCC(F)(F)F)[C@H](C)CN([C@@H](C)CO)C(=O)c2cc(NC(=O)CCCCCC(=O)Nc3ccccc3N)ccc2O1`, the cytotoxicity call was “inactive”.

In the case of `CC(C)NC(=O)Nc1cccc2c1O[C@@H](CN(C)Cc1ccc(Oc3ccccc3)cc1)[C@@H](C)CN([C@H](C)CO)C2=O`, the cytotoxicity call is “inactive”.
